PubChem BioAssay (NCATS)
Inconclusive results are not listed. A call without a number means that no potency is given here. Active and inactive are the calls of the source. Calls come from the whole dose curve.

assay: Primary qHTS for Vero E6 cytotoxicity: counterscreen for inhibitors of SARS-S pseudo-typed particle cell entry (AID 1479150); conditions: cell viability; series mostly up to 57.1 µM

Compound | Potency
CC[N+](CC)(CCNC(=O)C(=O)NCC[N+](CC)(CC)Cc1ccccc1Cl)Cc1ccccc1Cl | inactive
CC(=O)Nc1c(I)cc(I)c(C(=O)O)c1I | inactive
CCOc1ccc(NC(=O)CC(C)O)cc1 (stereo not drawn) | inactive
C/C(=N\O)[C@@H](C)NCC(C)(C)CN[C@H](C)/C(C)=N/O | inactive
CCCc1ccc(OCC(=O)N2CCN(C(=O)COc3ccc(CCC)cc3OC)CC2)c(OC)c1 | inactive
CC(=O)N(CC(O)CO)c1c(I)c(C(=O)NCCO)c(I)c(C(=O)NCC(O)CO)c1I (stereo not drawn) | inactive
Nc1ccc(S(=O)(=O)NC(=O)c2ccccc2)cc1 | inactive
CO[C@@]1(NC(=O)C(C(=O)O)c2ccc(O)cc2)C(=O)N2C(C(=O)O)=C(CSc3nnnn3C)CO[C@@H]21 (stereo partly drawn) | inactive
Clc1cccc(C(c2ccc3nc[nH]c3c2)n2ccnc2)c1 (stereo not drawn) | inactive
Cc1ncc(CO)c(CO)c1O | inactive
CC(=O)OCC(=O)[C@@]1(O)CC[C@H]2[C@@H]3CCC4=CC(=O)CC[C@]4(C)[C@H]3C(=O)C[C@@]21C | inactive
CCn1cc(C(=O)O)c(=O)c2cc(F)c(N3CCNC(C)C3)c(F)c21 (stereo not drawn) | inactive
O=C(COCCOCCOCC(=O)Nc1c(I)cc(I)c(C(=O)O)c1I)Nc1c(I)cc(I)c(C(=O)O)c1I | inactive
C[N+](C)(C)CCOC(N)=O | inactive
CC(C)Cn1cnc2c(N)nc3ccccc3c21 | inactive
Nc1nc(/C(=C/CC(=O)O)C(=O)N[C@@H]2C(=O)N3C(C(=O)O)=CCS[C@H]23)cs1 | inactive
O=c1oc2ccccc2c(O)c1Cc1c(O)c2ccccc2oc1=O | inactive
CC(=O)CC(c1ccc([N+](=O)[O-])cc1)c1c(O)c2ccccc2oc1=O (stereo not drawn) | inactive
CC(=O)[C@@]1(O)CC[C@H]2[C@@H]3C[C@H](C)C4=CC(=O)C=C[C@]4(C)[C@@]3(F)[C@@H](O)C[C@@]21C | inactive

Compound | Potency
N[C@@H](Cc1cc(I)c(Oc2ccc(O)c(I)c2)c(I)c1)C(=O)O | inactive
C[C@](O)(CS(=O)(=O)c1ccc(F)cc1)C(=O)Nc1ccc(C#N)c(C(F)(F)F)c1 | inactive
CC1(C)O[C@@H]2C[C@H]3[C@@H]4CCC5=CC(=O)C=C[C@]5(C)[C@@H]4[C@@H](O)C[C@]3(C)[C@]2(C(=O)CO)O1 | inactive
CN(C)CCN(Cc1ccsc1)c1ccccn1 | inactive
CCOC(=O)[C@H](CCc1ccccc1)N[C@H]1CCCN2CCC[C@@H](C(=O)O)N2C1=O | inactive
CC(C)=CCC/C(C)=C/CO | inactive
CCCCCCCCCCCCOCCO | inactive
COCCOC(=O)C1=C(C)NC(C)=C(C(=O)OC(C)C)C1c1cccc([N+](=O)[O-])c1 (stereo not drawn) | inactive
CCN(CC)CCNC(=O)c1ccc(N)cc1 | inactive
NC(N)=NC(=O)Cc1c(Cl)cccc1Cl | inactive
Nc1ccn([C@@H]2CS[C@H](CO)O2)c(=O)n1 | inactive
O=S(=O)(O)c1ccc2nc(-c3ccccc3)[nH]c2c1 | inactive
C[N+]1(C)CCCC(OC(=O)C(O)(c2ccccc2)c2ccccc2)C1 (stereo not drawn) | inactive
CN=C(NC#N)NCCSCc1nc[nH]c1C | inactive
CCc1cc(C(N)=S)ccn1 | inactive
Nc1ccc(S(=O)(=O)Nc2ccccn2)cc1 | inactive
CC(CSC(=O)c1ccccc1)C(=O)N1C[C@@H](Sc2ccccc2)C[C@H]1C(=O)O (stereo partly drawn) | inactive
COc1ccc(NS(=O)(=O)c2ccc(N)cc2)nn1 | inactive
Cc1oc(=O)oc1CN1CCN(c2cc3c(cc2F)c(=O)c(C(=O)O)c2n3C(C)S2)CC1 (stereo not drawn) | inactive
